RXFP1 antag = antagonists of human relaxin receptor RXFP1; HEK293-RXFP1, relaxin-stimulated cAMP HTRF, 30 min; hits give low values; activity change, negative = inhibition, % at 57.5 µM; 0.59% of 350,000 active; AID 1259400;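 active = activity change of -60% or lower, but not beyond a set lower limit; inconclusive = change between -60% and -40%, or beyond the set limit; inactive = change above -40%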; note: % is set by controls: 0 for no effect and ±100 for the full control effect
TSHR antagonist = antagonists of human thyroid stimulating hormone receptor; P16473; TSHR-expressing cells, TSH-stimulated cAMP HTRF, 2 h; hits give low values; activity change, negative = inhibition, % at 11.5 µM; 0.2% of 330,000 active; AID 504810;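 active = activity change below a set negative limit, meaning inhibition stronger than a set level, cut at about -70% in these data; inconclusive = activity change between two set negative limits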; note: % is set by controls: 0 for no effect and ±100 for the full control effect
Target sequence (P16473 whole entry, looked up): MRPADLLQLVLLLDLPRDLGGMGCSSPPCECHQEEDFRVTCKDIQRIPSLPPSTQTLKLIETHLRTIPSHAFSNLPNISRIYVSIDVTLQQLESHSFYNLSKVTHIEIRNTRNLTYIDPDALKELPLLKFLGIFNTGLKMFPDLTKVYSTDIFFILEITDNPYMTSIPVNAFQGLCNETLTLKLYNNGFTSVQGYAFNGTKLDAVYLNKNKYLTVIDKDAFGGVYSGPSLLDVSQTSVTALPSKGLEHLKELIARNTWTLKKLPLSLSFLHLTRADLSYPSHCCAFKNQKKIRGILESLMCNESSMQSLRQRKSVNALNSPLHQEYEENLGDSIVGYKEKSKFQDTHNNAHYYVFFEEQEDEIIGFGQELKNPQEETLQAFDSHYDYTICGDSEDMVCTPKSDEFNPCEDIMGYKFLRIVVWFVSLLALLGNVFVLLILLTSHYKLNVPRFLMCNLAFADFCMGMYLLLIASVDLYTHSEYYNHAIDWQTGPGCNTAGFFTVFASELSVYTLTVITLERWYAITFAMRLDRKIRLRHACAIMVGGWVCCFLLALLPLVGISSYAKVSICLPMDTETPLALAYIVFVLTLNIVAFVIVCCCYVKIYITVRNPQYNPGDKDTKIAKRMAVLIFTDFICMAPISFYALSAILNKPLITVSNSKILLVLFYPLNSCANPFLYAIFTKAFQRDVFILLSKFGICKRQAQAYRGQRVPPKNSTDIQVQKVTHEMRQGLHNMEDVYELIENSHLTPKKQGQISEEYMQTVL
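Inhibition of cAMP made by TSHR-expressing cells under TSH stimulation (4nM final, EC80; 2 h, 37 deg C) is quantified with a one-step lysis HTRF kit, anti-cAMP cryptate versus cAMP-d2.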
TCR act = T cell receptor activation; primary human leukocytes, anti-CD3, IL-2 HTRF, 48 h; Potency, µM (highest dose often 9.22 µM), for inactives: at the highest dose activation of IL-2 secretion, actives largely listed as activators; 330,000 tested, under 10 active; AID 504894; note: % of control where 0% means no effect
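48 hr co-incubation of compounds, a-CD3 beads and primary human leukocytes; IL-2 quantified homogeneously by HTRF with anti-IL-2 K and d2 conjugates.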
RXFP1 ag = agonists of human relaxin receptor RXFP1; Q9HBX9; HEK293T-RXFP1 cAMP TR-FRET, 30 min; response scale: percent of porcine relaxin response, buffer zero; Potency, µM (series often up to 57.5 µM), without a hit: top-dose activation, actives largely listed as activators; 0.3% of 370,000 active; AID 2676; note: potency is the fitted concentration of half-maximal effect; % is set by controls: 0 for no effect and ±100 for the full control effect; nearly all actives have a fitted effect of over 60% in size
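HEK293 cells stably expressing RXFP1, treated 30 min at 37C with compounds plus PDE4 inhibitor Ro 20174; cAMP measured by HTRF TR-FRET. Normalized to buffer and 29 nM porcine relaxin; EC50 by Hill fit.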
NPSR antagonist = blocks cAMP signaling of the human neuropeptide S receptor. Q6W5P4. CHO-NPSR cells, cAMP TR-FRET, antagonist mode. Potency, µM (series often up to 38.3 µM), inactives show at the highest dose activity change, negative = inhibition, actives largely listed as inhibitors. 1% of 220,000 active; note: potency is the fitted concentration of half-maximal effect; % is set by controls: 0 for no effect and ±100 for the full control effect; nearly all actives have a fitted effect of over 50% in size
PTHR1 ag = activates the human parathyroid hormone receptor PTHR1; Q03431; HEK293 GP2 PTHR1 cells, GloSensor cAMP luminescence, 1 h; Potency, µM (highest dose often 115 µM), without a hit: at the top dose activation, hits mostly activators; 0.075% of 410,000 active; AID 743266; note: potency is the fitted concentration of half-maximal effect; nearly all actives have a fitted effect of over 55% in size
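HEK-293-derived GP2 cells expressing PTHR1 and a GloSensor cAMP reporter, 3,000/well, plated overnight, given luciferin plus IBMX (each 0.5 mM as added) for 1 h at 37 °C, then compound for 1 h at 37 °C. Luminescence was read after 15 min at room temperature.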
Numbers without * were called inactive; i = inactive; ? = inconclusive; / = no result shown; [ ] = dose if it differs, or a comment. The sample as a whole holds a higher share of hits than the screen did. Unless noted, calls come from the whole dose curve; as a rule, active = well fitted curve in the direction sought with a large enough effect; inconclusive = small, poorly fitted or top-dose-only effect, or another doubt; inactive = no such curve, though single readings can be large; an effect the other way counts as inactive or inconclusive.

SMILES | RXFP1 antag | TSHR antagonist | TCR act | RXFP1 ag | NPSR antagonist | PTHR1 ag
CC(=O)O[C@H]1[C@H]2O[C@]23[C@@H]2CC[C@]4(O)C[C@@H](O)CC[C@]4(C)C2CC[C@]3(C)[C@H]1c1ccc(=O)oc1 (stereo partly specified) | / | -79* | 3% | -3% | / | -47%
Clc1ccc(COC(Cn2ccnc2)c2ccc(Cl)cc2Cl)cc1 (stereo unspecified) | -8 | -31 | 0% | 4% | ? | -84%
CC1CCN(S(=O)(=O)c2ccc(NN=C(C#N)C#N)cc2)CC1 | / | ? | / | -1% | 10µM* | /
COC[C@@H](NC(C)=O)C(=O)NCc1ccccc1 | 14 | / | / | / | / | /
CN(C)CC(C(=O)Cc1ccccc1)c1ccccc1 (stereo unspecified) | -118* | / | -2% | / | / | -26%
Cc1cccc(N2C(=O)NC(=O)/C(=C\c3cccn3-c3ccc(Cl)cc3)C2=O)c1 | -71* | 2 | -2% | -2% | ? | -20%[57.5 µM]
Cc1ccc(N2C(=O)NC(=O)/C(=C\C=C\c3ccco3)C2=O)cc1C | -70* | -2 | 7%[46.1 µM] | 8% | 13µM* | -52%
CCOC(=O)C1(CCc2ccccc2)CCN(Cc2cccc3cnccc23)CC1 | -83* | -12 | 1% | -3% | 56% | -33%
CCCNC(=O)c1c(N)n(Cc2ccco2)c2nc3ccccc3nc12 | 6 | 1 | -3% | 3% | ? | -9%
FC(F)(F)c1ccc2c(c1)ncn2C1CCN(Cc2nnnn2C2CCCCC2)CC1 | -74* | -11 | -1% | -1% | ? | i
COc1ccccc1N1CCN(C(=O)CCCn2c(=S)[nH]c3ccccc3c2=O)CC1 | -65* | / | / | / | / | -37%
C=C(C=O)C[C@@H]1C[C@H](O)C2OC3C[C@]4(C)OC5/C=C\CC6OC7C(CC=CCC6OC5CCCC4OC3CC2O1)OC1CC2OC3CC(=O)OC3C[C@@H](C)C[C@@]2(C)OC1C[C@@H]7C (stereo partly specified) | / | -4 | -2% | -1% | 0.79µM* | -60%
CC1COC2(c3ccccc3Cl)c3cc(Cl)ccc3NC(=O)CN12 (stereo unspecified) | -36 | / | / | / | / | /
CCn1nc(-c2ccccc2)nc2c(=O)n(C)c(=O)nc1-2 | 2 | -4 | 1%[46.1 µM] | 10% | 4µM* | -24%[57.5 µM]
COc1cc(CC#N)cc(OC)c1OC | -5 | / | / | / | / | /
Oc1c(Cl)cccc1Cc1cc(Cl)cc(Cl)c1O | -110* | / | 3% | / | / | -23%
Fc1ccc(Cn2nnnc2CN2CCC(n3nnc4cc(C(F)(F)F)ccc43)CC2)cc1 | -7 | -4 | 0% | 2% | -60% | -40%
ClC1=C(Cl)[C@]2(Cl)[C@@H]3[C@@H]4C[C@@H]([C@H]5O[C@@H]45)[C@@H]3[C@@]1(Cl)C2(Cl)Cl | -21 | / | / | / | / | /
Clc1ccc(C(c2ccc(Cl)cc2)C(Cl)(Cl)Cl)cc1 | -72* | / | / | / | / | /
CCN(CC)C(=O)N[C@@H]1C=C2c3cccc4[nH]cc(c34)C[C@@H]2N(C)C1 | -16 | / | / | / | / | /
Nc1c(C(=O)NC2CCCC2)c2nc3ccccc3nc2n1CC1CCCO1 (stereo unspecified) | -13 | 1 | 0% | 1% | 13µM* | -29%
C[C@]12C/C(=C/O)C(=O)C[C@@H]1CC[C@@H]1[C@@H]2CC[C@@]2(C)[C@H]1CC[C@]2(C)O | -99* | / | / | / | / | /
CC(C)CCn1c(N)c(C(=O)NCc2cccs2)c2nc3ccccc3nc21 | -1 | -34 | -3% | -2% | -17%[46.1 µM] | -20%
C[n+]1c2ccccc2nc2ccc(NCCO)cc21 | -39 | -46 | 12% | 17% | / | i
C=C(C=O)CC1CC(O)[C@]2(C)OC3C[C@@H]4OC5C[C@]6(C)O[C@]7(C)CCC8OC9C[C@]%10(C)OC(/C(C)=C\CO)C(O)CC%10OC9CC(C)C8OC7CC6O[C@]5(C)C/C=C\C4OC3CC2O1 (stereo partly specified) | / | -8 | -3% | 0% | / | -17%
SMILES | RXFP1 antag | TSHR antagonist | TCR act | RXFP1 ag | NPSR antagonist | PTHR1 ag
Cc1cccc(N2C(=O)NC(=O)/C(=C\C=C\c3ccco3)C2=O)c1 | -68* | -12 | -2% | 1% | ? | -32%
C[C@]12CC[C@H]3[C@@H](CC[C@@]45O[C@H]4C(O)=C(C#N)C[C@]35C)[C@H]1CC[C@H]2O | -22 | / | / | / | / | /
O=C(CCCCCn1c(=S)[nH]c2ccccc2c1=O)N1CCC2(CC1)OCCO2 | -83* | 3 | -1% | 0% | ? | -8%[57.5 µM]
O=C1CN2CCOC2(c2ccccc2Cl)c2cc(Cl)ccc2N1 (stereo unspecified) | -8 | / | / | / | / | /
Cc1c(P(=S)(c2ccccc2)c2ccccc2)[n+]2ccccc2n1C | -2 | 0 | -1% | 2% | 1.3µM* | -15%
CC(C)CNC(=O)c1c(N)n(Cc2ccc3c(c2)OCO3)c2nc3ccccc3nc12 | -15 | 13 | 0% | 2% | 3.2µM* | i
CCN(CC)c1ccc(CN2CC=C(c3ccc(F)cc3)CC2)cc1 | ? | 2 | -1% | 0% | 10µM* | -27%[57.5 µM]
O=c1[nH]c(=S)n(C2CC2)c(O)c1C=NCc1ccc(F)cc1 | 3 | 28 | 6% | 25µM* | -17% | -27%
CNc1ccc2nc3ccccc3[n+](C)c2c1 | -92* | ? | 37% | 9% | / | -15%
O=[N+]([O-])c1c(Cl)c(Cl)cc(Cl)c1Cl | 12 | / | / | / | / | /
Oc1ccccc1-[n+]1c(-c2ccccc2)cc(-c2ccccc2)cc1-c1ccccc1 | / | -1 | -9% | 2% | / | -5%
O=C(c1ccccc1)c1cn(CC(=O)N2CCCc3ccccc32)c2ccccc12 | -8 | 22 | 4% | 3% | 10µM* | -6%
COc1cccc(C2CC3C(=O)C=CC2N3Cc2ccccc2)c1 (stereo unspecified) | 24 | 3 | 0%[46.1 µM] | 0% | 19% | -96%
CC(C)CCNC(=O)c1c(N)n(Cc2ccc3c(c2)OCO3)c2nc3ccccc3nc12 | 10 | 14 | 3% | 6% | ? | -5%
O=C(Cn1c(=S)[nH]c2ccccc2c1=O)N1CCC2(CC1)OCCO2 | -8 | 1 | -1% | 0% | -2%[46.1 µM] | i
CC1(C)C[C@H]2C=C(C=O)[C@]3(C=O)C[C@]3(C)[C@H]2C1 | / | -87* | -9% | 0% | 13µM* | -84%
CNc1cc(Cl)c2nonc2c1[N+](=O)[O-] | -81* | -89* | -2% | 10% | 10µM* | -21%
O=C(CCCCl)c1ccc(F)cc1 | -10 | / | / | / | / | /
C[C@]12CCC(=O)C=C1CCC1C2CC[C@@]2(C)C1CC[C@]2(C)O (stereo partly specified) | -2 | -18 | 3% | / | / | i

Source: PubChem (National Center for Advancing Translational Sciences (NCATS))
